SARS PLP yeast: inhibitors of SARS-CoV papain-like protease in yeast | 330,000 compounds, 0.19% hits | AID 485353 | Potency, µM (highest dose often 32.9 µM), actives largely listed as activators | S. cerevisiae expressing SARS-CoV PLpro, growth rescue; calls by dose curve; also: nearly all actives have a fitted effect of over 55% in size
HCV inhibitor: HCV inhibition; Potency, µM (top dose mostly 41.8 µM), actives largely listed as inhibitors; 340,000 compounds, 3.4% hits; Huh7.5.1 HCVcc-Cre infection, luciferase reporter, 44 h; AID 651820; active = well fitted inhibition curve with a large enough effect; inconclusive = small, poorly fitted or top-dose-only effect, or another doubt; inactive = no such curve, though single readings can be large or run the other way
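Infectious HCVcc-Cre (~0.5 moi) was added to cells just after compound, with cells seeded 4 h earlier at 1,000 per well. Luciferase activity after 44 h culture reported infection; substrate was incubated 15 min at room temperature before reading.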
HCMV inh: inhibitors of human cytomegalovirus; HFF cells, HCMV-luciferase reporter, 72 h; active compounds read low; activity change, negative = inhibition, % at 57.5 µM; 410,000 compounds, 4.5% hits; in the data active = activity change below about -60%; inconclusive = no clear call, values can overlap the other calls; inactive = above about -39%
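Cell-based, HFFs, 1000 cells/well, 16 h 37C; cpds in DMSO + HCMV-luc, MOI 1 PFU/cell; 72 h 37C; OneGlo luminescence after 5 min RT; norm. to buffer vs Salinomycin 10uM.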
MARV entry inh: Marburg virus entry inhibition | Marburg virus pseudotyped entry inhibition, cell reporter | Potency, µM (titrated, usually from 37.8 µM), most hits filed as inhibitors | AID 540276 | 300,000 compounds, 1.8% hits; calls by dose curve; tested in HEK293 cells
FMDV inh: blocks foot and mouth disease virus; FMDV antiviral cell-based qHTS; Potency, µM (doses to about 57.9 µM), hits mostly inhibitors; 410,000 compounds, 1.2% hits; calls by dose curve; tested in HEK293T cells; also: read-out not given here; nearly all actives have a fitted effect of over 45% in size
Lassa entry inh: Lassa virus entry inhibition. Lassa virus pseudotype entry inhibition, cell reporter. Potency, µM (titrated, usually from 37.9 µM), usual class: inhibitors. 300,000 compounds, 1.2% hits; calls by dose curve; tested in HEK293 cells; also: nearly all actives have a fitted effect of over 50% in size
Large screens that a line does not name were inactive. An excerpt weighted towards active compounds, which were near 8% of everything screened.

O=C(NN=Cc1ccc(N(CCCl)CCCl)cc1Cl)c1cccnc1	HCV inhibitor inconclusive, MARV entry inh 1.6µM, Lassa entry inh inconclusive (no result: SARS PLP yeast)
Cc1cccc(NC(=O)CSc2nc3ccccc3nc2N2CCCCC2)c1C	Lassa entry inh inconclusive (no result: SARS PLP yeast, HCV inhibitor)
c1ccc(CCNc2nc(-c3ccncc3)nc3ccccc23)cc1	HCV inhibitor 13µM, HCMV inh -71, MARV entry inh inconclusive, FMDV inh inconclusive, Lassa entry inh inconclusive
COc1ccc(N=C2S/C(=C\c3ccco3)C(=O)N2CC(C)C)cc1	Lassa entry inh inconclusive
Cc1ccc(-c2nc(NCCCN(C)C)c3ccccc3n2)cc1	none (no result: SARS PLP yeast, HCV inhibitor, MARV entry inh, Lassa entry inh)
CCc1ccc(NC(=O)NNC(=O)c2cc3ccccc3cc2O)cc1	none (no result: MARV entry inh, Lassa entry inh)
Cn1c(-c2ccccc2)c(/C=N/NC(=O)c2ccc(O)cc2)c2ccccc21	HCV inhibitor 10µM (no result: MARV entry inh, Lassa entry inh)
Cc1ccc(CN(C)C(=O)CN2C(=O)NC3(CCCc4ccccc43)C2=O)c(C)c1 (centres undefined)	HCV inhibitor 10µM (no result: MARV entry inh, Lassa entry inh)
O=c1ccnc2n1COCS2	HCMV inh -100 (no result: MARV entry inh, Lassa entry inh)
COc1ccc(-n2c(/C=C/c3ccc(O)c(OC)c3)nc3ccccc3c2=O)cc1	HCV inhibitor 11µM, HCMV inh -99 (no result: MARV entry inh, Lassa entry inh)
O=C(O)c1ccc(N=Cc2c(O)ccc3ccccc23)cc1	MARV entry inh inconclusive
COc1ccccc1NC(=O)N1c2ccccc2Sc2ccccc21	MARV entry inh inconclusive, Lassa entry inh inconclusive (no result: SARS PLP yeast, HCV inhibitor)
COc1cccc(N2CCN(C(=O)CCCCCNc3nc(=S)[nH]c4ccccc34)CC2)c1	HCV inhibitor 11µM, HCMV inh -62, MARV entry inh inconclusive, FMDV inh 25µM
CCCn1c(/N=C/c2ccccc2O)nc2ccccc21	MARV entry inh inconclusive
Cc1c(/C=N/NC(=O)c2cccnc2)c2ccccc2n1Cc1ccccc1	HCV inhibitor 11µM, HCMV inh -62, FMDV inh 14µM, Lassa entry inh inconclusive
COc1ccccc1C1=NOC(Cn2c(NCCCO)nc3c2c(=O)n(C)c(=O)n3C)C1 (centres undefined)	Lassa entry inh inconclusive
COc1ccc2[nH]cc(/C=N/NS(=O)(=O)c3ccc(C)cc3)c2c1	HCV inhibitor 11µM, HCMV inh -64 (no result: MARV entry inh, Lassa entry inh)
COc1ccc(NC(=O)c2ccco2)cc1NC(=O)c1ccc(OC(C)C)cc1	none (no result: SARS PLP yeast, HCV inhibitor)
CCSC(=O)N=Nc1ccc(O)cc1	none (no result: SARS PLP yeast)
CCOC(=O)c1sc(NC(=O)c2ccc(OC(C)=O)cc2)nc1C	HCV inhibitor inconclusive, HCMV inh -82, MARV entry inh inconclusive (no result: Lassa entry inh)
Cn1ncc(Cl)c1C(=O)Nc1cccc(Cl)c1	Lassa entry inh inconclusive
C[C@H]1N[S+](=O)([O-])c2ccc(Br)cc2O[C@@H]1c1ccccc1	none (no result: SARS PLP yeast, HCV inhibitor, HCMV inh, MARV entry inh, FMDV inh)
Cc1cc(=O)[nH]c2nnc(SCCC(C)C)n12	none (no result: SARS PLP yeast, HCV inhibitor, MARV entry inh)
Fc1cccc(-c2cc3nc4c(c(N5CCC6(CC5)OCCO6)n3n2)CCCC4)c1	HCV inhibitor 13µM, MARV entry inh inconclusive (no result: FMDV inh)
O=C(COc1ccc2ccccc2c1Br)Nc1ccncc1	SARS PLP yeast inconclusive, HCV inhibitor inconclusive, HCMV inh -60, MARV entry inh inconclusive, Lassa entry inh inconclusive
COc1ccc(N2CCN(Cc3nc4c(c(=O)[nH]c(=O)n4C)n3Cc3ccccc3F)CC2)cc1	none (no result: SARS PLP yeast, HCV inhibitor)
Cc1ccc(CNC(=O)C2CCC(CNc3nc(=S)[nH]c4ccccc34)CC2)cc1 (centres undefined)	HCV inhibitor inconclusive, MARV entry inh 3.5µM
COc1cccc(-n2c(/C=C/c3ccc(O)c(O)c3)nc3ccccc3c2=O)c1	MARV entry inh inconclusive, Lassa entry inh inconclusive
COc1ccccc1/C=N/NC(=O)c1ccc(C)nc1	none (no result: MARV entry inh, Lassa entry inh)
Cc1ccc(C)c(C(=O)CSc2n[nH]c(-c3ccncc3)n2)c1	none
Cc1ccc(OCC(=O)Nc2ccncc2)cc1C	none (no result: SARS PLP yeast, HCV inhibitor, MARV entry inh, Lassa entry inh)
O=C(N/N=C/c1cccc2ccccc12)c1ccncc1	none (no result: MARV entry inh, Lassa entry inh)
Cc1cnc(NC(=O)CCNC(=O)c2ccccc2Cl)s1	MARV entry inh inconclusive
Cn1c(SCc2cccc([N+](=O)[O-])c2)nc2c(c1=O)SCC2	HCV inhibitor inconclusive, HCMV inh -72, MARV entry inh inconclusive, FMDV inh 28µM, Lassa entry inh inconclusive
Cc1cc(C)c(C(=O)CSc2n[nH]c(-c3ccncc3)n2)c(C)c1	HCMV inh -66, MARV entry inh inconclusive
COc1ccc(OC)c(S(=O)(=O)N/N=C(/C)c2c[nH]c3ccccc23)c1	SARS PLP yeast inconclusive
Cc1cc(-c2ccc(C)c(S(=O)(=O)NCc3cccs3)c2)on1	none (no result: SARS PLP yeast, HCV inhibitor, MARV entry inh)
COc1ccc(-n2c(/C=C/c3ccc4c(c3)OCO4)nc3ccccc3c2=O)cc1	HCV inhibitor inconclusive, HCMV inh -84, MARV entry inh inconclusive, FMDV inh inconclusive

Screening results from PubChem.
